Experimental findings from PubChem BioAssay AID504706 (National Center for Advancing Translational Sciences (NCATS), 2011) are described below.

Screen size: about 320,000 compounds; about 200 (0.062%) were called active. Not shown: some 6% with an inconclusive outcome. The full list was thinned out, with actives kept by preference. Values without a mark were called inactive. The call rests on the fitted dose curve; in most records, active means well fitted activation curve with a large enough effect; inconclusive means small, poorly fitted or top-dose-only effect; inactive means no such curve, though single readings can be large or run the other way.
Potency means the concentration at half of the fitted maximal effect.

The nature of the experiment: qHTS assay for re-activators of p53 using a Luc reporter. Further: nearly all actives have a fitted effect of over 45% in size. On activity change, positive = activation: % of control where 0% means no effect. The following applies: H1299 p53-A138V BP100-luciferase reporter, luminescence, 24 h; series mostly up to 92.2 µM; activity change, positive = activation: at the top concentration. The source says: The p53 tumor suppressor plays a key role in suppression of tumorigenesis and in human carcinogenesis. It is frequently found inactivated in human cancers, mainly by point mutation. These point mutations are found in a wide variety of human cancers and a majority of them affect the DNA binding domain of the protein. The point mutations either alter native p53 conformation or abolish DNA contact. Additionally, cancer cells with p53 mutations are more resistant to chemo-radiation therapies. In order to find activators to reactivate this important protein, a cell-based screen for p53-dependent luciferase-reporter expression was developed. A p53-null H1299 lung cancer cell line was stably co-transfected with a temperature sensitive p53 mutant, p53-A138V, and a p53-responsive BP100-luciferase reporter. This cell model has previously been characterized in a gene chip profiling experiment for p53 activation. By lowering the culture temperature from 37 deg C (mutant p53 conformation) to 32 deg C (w.t. p53 conformation), a 30-60 fold increase in activation of luciferase activity is observed. At assay temperate, 37 deg C, basal reporter expression is very low and after the addition of detection reagent, a luminescent read-out is carried out. NIH Chemical Genomics Center [NCGC] NIH Molecular Libraries Probe Production Centers Network [MLPCN] MLPCN Grant: DA031088-01A1 Assay Provider (PI): Yi Sung, University of Michigan at Ann Arbor
5ul of 1000 cells per well are dispensed in all wells except column 4, into white solid-bottom TC-treated Kalypsys plates. The cells are kept in Opti-MEM and supplemented with 10% FBS and dispensed using a Multidrop (Thermo). Then using the Kalypsys pin-tool, 23nl of compounds are pinned. The compounds are starting concentration at 10mM, with 1:5 dilution, 4 points, and the control compound nocodazole is pinned in column 1 at 25mM, 1:3 dilution, in duplicate, 25mM nocodazole is pinned in column 2. Please note, all concentrations are working concentrations. 5ul of 1pM purified luciferase enzyme is dispensed using the Kalypsys dispenser in column 4. Plates are incubated for 24 hrs at 37 deg C, 5% CO2, and 95% humidity. Then 4ul of the detection reagent Amplite (ABD Bioquest) is added using the Kalypsys dispenser. Plates are incubated for 10 min at ambient room temperature and are then read on the ViewLux (Perkin Elmer) using a clear filter for a luminescent read-out.
In general terms: Quantitative high-throughput screening tests each substance at several concentrations.
Turning to `CC[C@]12c3[nH]c4ccc(OC)cc4c3CCN1C(=O)C(CC(=O)NCCN1CCOCC1)C[C@@H]2C(=O)N1CCN(C(=O)C2CC2)CC1` (stereo not given in full), the “activity change, positive = activation” value is 2.11%.

For `Cc1nc2cc(-c3ccc(F)cc3)nn2c(N2CCOCC2)c1C`, the “activity change, positive = activation” value was 15.1%.

Take `CC[C@]1(C(=O)OC)[C@H]2C(=O)N(Cc3ccccc3)C(=O)[C@H]2[C@H]2CN=C(SCc3ccc(C#N)cc3)N21`: the “activity change, positive = activation” value is -2.09%.

As for `COCCN(CCOC)S(=O)(=O)NC[C@H]1O[C@@H](n2cnc3c(N)ncnc32)[C@H](O)[C@@H]1O`, the “activity change, positive = activation” value was -0.886%.

On to `Cc1cccc(C)c1Nc1nnc(SCC(=O)NCCCN2CCCC2=O)s1`, for which the “activity change, positive = activation” value was 3.39%.

Regarding `COc1cc(C(=O)OCc2cc(=O)n3ccsc3n2)ccc1OC(C)C`, the “activity change, positive = activation” value is 24.6%.

For the compound `CN=C(Nc1cccc(S(=O)(=O)N2CCOCC2)c1)c1ccccc1`, the “activity change, positive = activation” value is -9.42%.

`CC(=O)c1ccc(NC(=O)CSc2nc3ccccc3c(=O)n2CCCN2CCOCC2)cc1`: the “activity change, positive = activation” value is -10.6%.

For the compound `CCOC(=O)C1CCN(C(=O)CN2C(=O)NC(C)(c3ccc4cc(OC)ccc4c3)C2=O)CC1` (stereo not given), the “activity change, positive = activation” value is -3.98%.

Turning to `CSCCC1NC(=O)N(CC(=O)Nc2cccc(S(=O)(=O)N3CCCCCC3)c2)C1=O` (stereo not given), the “activity change, positive = activation” value is -6.05%.

`COc1ccc(OC)c(NC(=O)COC(=O)Cc2ccsc2)c1`: the “activity change, positive = activation” value was 4.86%.

Regarding `O=C1[C@@H](c2ccccc2)[C@@H](c2ccccc2)N1c1cccnc1`, the “activity change, positive = activation” value was -20.3%.

Turning to `C#CCOCCOCCOCCNc1nc(N2CCN(C(=O)[C@H](CCC(=O)O)n3cc(CN)nn3)CC2)nc(N2CCN(C(=O)[C@H](CCC(=O)O)n3cc(CN)nn3)CC2)n1`, the “activity change, positive = activation” value is -3.28%.

For `O=C1CCC/C=C\C[C@@H](CC(=O)N(CCO)Cc2ccccc2)C(=O)NCCO1`, the “activity change, positive = activation” value was 7.41%.

Regarding `CN(c1ccccc1)S(=O)(=O)c1cc(C(=O)N2CCN(c3ncccn3)CC2)ccc1Cl`, the “activity change, positive = activation” value is -1.11%.

As for `CN(C(=O)c1cccc(NC(=O)Cc2ccc([N+](=O)[O-])cc2)c1)C1CCC1`, the “activity change, positive = activation” value was -5.23%.

In the case of `Cc1cc(C(C)(C)C)n2nc(C)c(-c3ccccc3)c2n1`, the “activity change, positive = activation” value is 1.98%.

For `CCN(CC(=O)NCc1ccc(F)cc1)S(=O)(=O)c1ccc(Cl)s1`, the “activity change, positive = activation” value was -4.07%.

Take `Cc1c(NC(=O)C(C)OC(=O)c2ccccc2O)c(=O)n(-c2ccccc2)n1C` (stereo not given): the “activity change, positive = activation” value was 0.846%.

`O=c1c2ccccc2c(-c2ccc(F)cc2)nn1-c1ccc(C(F)(F)F)cc1`: the “activity change, positive = activation” value was 3.3%.

Take `COc1cccc(/C(C)=N/Nc2ncc(Cl)cc2Cl)c1`: the Potency was 5.01 µM (active).

`COc1cc(C2CC(=O)Oc3cc(OC)c(OC)c(OC)c32)cc(OC)c1OC` (stereo not given): the “activity change, positive = activation” value was -8.59%.

As to `Oc1ccccc1-c1cc(-c2ccc(Cl)cc2)n[nH]1`, the Potency is 2.82 µM (active).

In the case of `COc1cc(C(=O)NC2CCN(C)CC2)ccc1Nc1ncc2c(n1)N(C1CCC(O)CC1)CCC(=O)N2C` (stereo not given), the “activity change, positive = activation” value was -2.64%.

Take `COc1ccc(Br)cc1CN(C)C(=O)C1CC(=O)N(C2CCCC2)C1` (stereo not given): the “activity change, positive = activation” value is -4.98%.

On to `COc1cc(NC(=O)c2[nH]cnc2C(N)=O)cc(C(=O)Nc2cccc(C(F)(F)F)c2)c1`, for which the “activity change, positive = activation” value was -11.8%.

As for `COc1ccc(-c2noc(CCC(=O)N3CCN(c4cccc(C)c4)CC3)n2)cc1`, the “activity change, positive = activation” value was -6.14%.

Turning to `CCN(CC)C(=O)[C@H]1C[C@H](CC(=O)NCC23CC4CC(CC(C4)C2)C3)C(=O)N2CCc3c([nH]c4cc(CCC(=O)N(C)C)ccc34)[C@]12C`, the “activity change, positive = activation” value was -3.09%.

As to `O=C1NC(Cc2ccc(O)cc2)c2nc3ccc(Cl)cc3c(=O)n2-c2ccccc21` (stereo not given), the “activity change, positive = activation” value is 3.93%.

Consider `COc1cc(S(=O)(=O)N2CCN(C(=O)C3CC3)CC2)ccc1NC(C)=O`, for which the “activity change, positive = activation” value is -5.44%.

As for `Cc1cccc(NC(=O)c2ccc(S(=O)(=O)N(C)c3ccccc3)cc2)n1`, the “activity change, positive = activation” value is 7.09%.

`COc1ccc(CNc2nc(NCc3ccc(OC)cc3)c3ncn(C4CCCC4)c3n2)cc1`: the “activity change, positive = activation” value was 9.86%.

For the compound `C=CC1=C(C(=O)O)N2C(=O)[C@@H](NC(=O)/C(=N\OCC(=O)O)c3csc(N)n3)[C@H]2SC1`, the “activity change, positive = activation” value was -3.99%.

With `CC(C)CC1NC(=O)c2cc(Cl)ccc2-n2c1nc1ccccc1c2=O` (stereo not given), the “activity change, positive = activation” value was -4.01%.

Turning to `CCOC(=O)C1=CN(Cc2ccc(Br)cc2)S(=O)(=O)NC1C` (stereo not given), the “activity change, positive = activation” value was 7.34%.

On to `CC1O[C@@H](OC2C(O)C(C)O[C@H](OC(=O)[C@]34CCC(C)(C)C[C@H]3C3=CCC5[C@@]6(C)CC(O)C(O[C@@H]7OC(CO)C(O)[C@@H](O)[C@@H]7O)[C@@](C)(C(=O)O)C6CC[C@@]5(C)[C@]3(CO)CC4)C2O[C@H]2OC(C)[C@@H](O[C@@H]3OCC(O[C@@H]4OC(CO)C(O)[C@H](O)C4O)[C@@H](O)[C@@H]3O)[C@H](O)C2O)C(O)C(O)C1O` (stereo not given in full), for which the “activity change, positive = activation” value is 2.19%.

As for `COc1ccc(C/C(C)=N/NC(=O)c2cc(C)oc2C)cc1`, the “activity change, positive = activation” value was 8%.

Regarding `CCC(C)c1ccc(NC(=O)COC(=O)C2CCCC2)cc1` (stereo not given), the “activity change, positive = activation” value is 22.8%.

On to `C=CCC[C@H](Cc1ccc(F)cc1)C(=O)OC[C@@H](NC(=O)[C@@H](CC=C)CC(=O)N[C@H](CO)Cc1ccccc1)C(C)(C)C`, for which the “activity change, positive = activation” value is -0.891%.

Regarding `CN(C(=O)CSc1cccc[n+]1[O-])C1CCCCC1`, the “activity change, positive = activation” value was 12.6%.
